Experimental data from PubChem BioAssay (NCATS).
Inconclusive results are not listed. Entries that show only a call come without a potency. Values without a mark were called inactive. Calls of active or inactive are those of the source. The call rests on the fitted dose curve; in most records, active means well fitted inhibition curve with a large enough effect; inconclusive means small, poorly fitted or top-dose-only effect; inactive means flat fitted curve, though single readings scatter.

How the values were obtained:
HEK293 = assay: Cytotoxic Profiling of Annotated Libraries Using Quantitative High-Throughput Screening (AID 1296008); details: Five cell lines viability, CellTiter-Glo ATP luminescence, 48-72 h; max response: stronger effect = lower value
Procedure, shortened: (§1)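 Cytotoxicity was measured as CellTiter-Glo ATP luminescence, read after 10 min at room temperature. Compound treatment of the cells lasted 48 or 72 hr at 37 degrees Celsius in a qHTS format.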

HaCat [1] = assay: as above; details: Five cell lines viability, CellTiter-Glo ATP luminescence, 48-72 h; max response: stronger effect = lower value
Procedure, shortened: as §1

NIH3T3 = assay: as above; details: Five cell lines viability, CellTiter-Glo ATP luminescence, 48-72 h; max response: stronger effect = lower value
Procedure, shortened: as §1

HACAT [2] = assay: qHTS assay to identify novel small-molecules to repurpose for Merkel cell carcinoma treatment (AID 1296009); details: MCC and control cell lines, CellTiter-Glo viability, 72 h; at 44.8 µM (top of the series) unless noted
Procedure, shortened: (§2)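 After compound transfer in DMSO, plates were kept 72 hr at 37 degree celsius. Luminescent ATP signal from CellTiter-Glo served as viability measure, normalized against DMSO and no-cell controls.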

MCC-13 = assay: as above; details: MCC and control cell lines, CellTiter-Glo viability, 72 h; series mostly up to 46 µM
Procedure, shortened: as §2

MCC-26 = assay: as above; details: MCC and control cell lines, CellTiter-Glo viability, 72 h; series mostly up to 46 µM
Procedure, shortened: as §2

MKL-1 = assay: as above; details: MCC and control cell lines, CellTiter-Glo viability, 72 h; series mostly up to 46 µM
Procedure, shortened: as §2

MKL-2 = assay: as above; details: MCC and control cell lines, CellTiter-Glo viability, 72 h; series mostly up to 46 µM
Procedure, shortened: as §2
Further: nearly all actives have a fitted effect of over 60% in size.
Potency means the concentration at half of the fitted maximal effect.

Compound | max response (HEK293) [%] | outcome (HaCat [1]) | outcome (NIH3T3) | outcome (HACAT [2]) | Potency (MCC-13) | Potency (MCC-26) | Potency (MKL-1) | Potency (MKL-2) | max response (NIH3T3) [%] | Potency (HEK293)
N#CC1(c2ccc(F)cc2)CCC(=O)CC1 | -11.6 | inactive | inactive | inactive | inactive | inactive | inactive | inactive |  | 
CCO[C@H](Cc1ccc(OCCc2ccc(OS(C)(=O)=O)cc2)cc1)C(=O)O | -6.35 | inactive |  | inactive | inactive | inactive | inactive | inactive | -1.31 | 
CCCCCCCC(=O)[O-].CCCCCCCC(=O)[O-].[Zn+2] | -2.75 | inactive |  | inactive | inactive | inactive | inactive | inactive | 4.51 | 
COc1ccc2c(c1)CCCC2=O | -10.4 | inactive | inactive | inactive | inactive | inactive | inactive | inactive |  | 
O=C1c2ccccc2CCc2ccccc21 | -2.77 | inactive |  | inactive | inactive | inactive | inactive | inactive | 0.759 | 
CC(C)=CCC/C(C)=C/CC/C(C)=C/CCC(=O)OC/C=C(\C)CCC=C(C)C | -2.81 | inactive | inactive | inactive | inactive |  | inactive | inactive |  | 
CC(C)(C)c1cc(C=O)cc(C(C)(C)C)c1O | 3.28 | inactive |  | inactive | inactive | inactive | inactive | inactive | 1.57 | 
O=c1[nH]c2ccccc2c(=O)n1CCCl | -6.35 | inactive | inactive | inactive | inactive | inactive | inactive | inactive |  | 
CO/N=C(\C(=O)O)c1csc(NC(=O)CCl)n1 | -4.55 | inactive | inactive | inactive | inactive | inactive | inactive | inactive |  | 
CCCCC(O)/C=C(C)/C=C/C=C/C(=O)N1CCCC1=O (stereo not given) | 1.86 | inactive | inactive | inactive | inactive | inactive | inactive | inactive |  | 
CCCCCCOC(=O)NC(=N)c1ccc(NCc2nc3cc(C(=O)N(CCC(=O)OCC)c4ccccn4)ccc3n2C)cc1 |  | inactive |  | inactive | inactive | inactive | 8.41 µM (active) | 15 µM (active) | 1.24 | 10.6 µM (active)
COc1ccc2nc(SCc3ncc(C)c(OC)c3C)[nH]c2c1 | -3.1 | inactive | inactive | inactive | inactive | inactive | inactive | inactive |  | 
CC(=O)N(CC(O)CO)c1c(I)c(C(=O)NCCO)c(I)c(C(=O)NCC(O)CO)c1I (stereo not given) | 2.15 | inactive | inactive | inactive | inactive | inactive | inactive | inactive |  | 
COc1cc(C=O)ccc1O | -1.3 | inactive |  | inactive | inactive | inactive | inactive | inactive | -0.279 | 
CCCCC(CC)CNC(=O)CC(C)OC(=O)CCC(=O)O (stereo not given) | 1.54 | inactive |  | inactive | inactive | inactive | inactive | inactive | -1.58 | 
CSc1ccc(/C=C2/C(C)=C(CC(=O)O)c3cc(F)ccc32)cc1 | 0.521 | inactive |  | inactive | inactive | inactive | inactive | inactive | -3.24 | 
CN1Cc2cc(C(=O)N3CCC(C4CCNCC4)CC3)ccc2N[C@@H](CC(=O)O)C1=O | -1.55 | inactive |  | inactive | inactive | inactive | inactive | inactive | 1.44 | 
CCN(CC)CC(=O)OCC(=O)[C@@]1(O)CC[C@H]2[C@@H]3CCC4=CC(=O)CC[C@]4(C)[C@H]3[C@@H](O)C[C@@]21C | 0.946 | inactive | inactive | inactive | inactive | inactive | inactive | inactive |  | 
C[C@@H]1CCC[C@H](C)N1CCCC(O)(c1ccccc1)c1ccccn1 (stereo not given in full) | -3.44 | inactive |  | inactive | inactive | inactive | inactive | inactive | -1.21 | 
COC(=O)c1cc(Cl)c(NC(C)=O)cc1OC | -2.05 | inactive | inactive | inactive | inactive | inactive | inactive | inactive |  | 
CC(C)C(=O)Nc1cccc(C(F)(F)F)c1 | 3.73 | inactive |  | inactive | inactive | inactive | inactive | inactive | 2.63 | 
Nc1ccc([N+](=O)[O-])c(C(F)(F)F)c1 | 4.93 | inactive |  | inactive | inactive | inactive | inactive | inactive | 0.447 | 
